The values below come from PubChem BioAssay (NCI).

About 83,000 compounds went through this panel and 20% of them were active in at least one assay; those are over-represented in the sample as a whole.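 Testing used 96-well plates and a 48-hour single-concentration exposure. Example: -40 means 40% of the starting cells died.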 The source made the active and inactive calls.

For the experiment, the system named is OVCAR-5 ovarian. In words: NCI-60 one-dose screen, 48 h (100 = growth as untreated, 0 = no growth, -100 = all killed). The following applies: 10 µM unless noted. The method, then:
Growth inhibition of the OVCAR-5 human tumor cell line is measured as a screen for anti-cancer activity. Cells are grown in 96 well plates and exposed to the test compound for 48 hours. Compounds are tested at a single concentration, which is 10^-5 M for most compounds. The reported endpoint is percent growth (GI% or GIPRCNT), where numbers from 0 - 100% represent growth inhibition, and numbers from -100% - 0 represent cell death. For example, a value of 40 represents 60% growth inhibition. A value of 0 means no net growth occurred over the course of the experiment. A value of -40 indicates 40% of cells at the beginning of the experiment died by the end of the experiment. A value of -100 means all cells are dead at the end of the experiment.
NCI-60 Human Tumor Cell Lines Screen was performed using the standard one-dose NCI protocol, which is described in more detail at https://dtp.cancer.gov/discovery_development/nci-60/default.htm.
Compounds with GIPRCNT values below 10 were considered active. Activity score was based on GIPRCNT using the following formula: […]
Score is 0 for GIPRCNT values of 100 or above, 50 for GIPRCNT values of 0, and 100 for GIPRCNT values of -100.
Consider `CCOC1Oc2ccccc2C(=O)/C1=N/c1nccs1` (stereo not given), for which the growth was 99.1% (inactive).

Consider `NC(=O)NC1(C(=O)O)CCCC1`, for which the growth is 98.5% (inactive). With `Nc1ccccc1C#Cc1ccccc1C#Cc1ccc(OCCCCCCOc2ccc(C#Cc3ccccc3C#Cc3ccccc3N)cc2)cc1` the figure was 90.7% (inactive). With `Cc1n(Cc2ccc3ccccc3c2)cc[n+]1Cc1ccc2ccccc2c1` the figure was 20.6% (inactive). With `Cc1ccc(/C=C(/C#N)n2nnc3ncccc32)cc1` the figure was -20.3% (active). For the compound `CCOC(=O)C1C(=O)NC(C(=O)OCC)(C(=O)OCC)C1CC` (stereo not given), the growth was 105% (inactive). On to `N#Cc1c(-c2ccccc2)cc(-c2ccccc2)n(CCC(=O)O)c1=O`, for which the growth was 94.2% (inactive). Consider `CCSc1ncc(Br)c(Sc2nc(N)nc3nc[nH]c23)n1`, for which the growth is 72.3% (inactive).

For the compound `CC1CN(/N=C/c2ccc([N+](=O)[O-])o2)C(=N)O1` (stereo not given), the growth is 106% (inactive). With `C=C1CCC2C(C)(COC(=O)CC)C(OC(=O)CC)CCC2(C)C1C/C=C1/C(=O)OCC1OC(=O)CC` (stereo not given), the growth was -1.17% (active). For the compound `COc1ccc(/C=C/C(=O)c2cccc(NS(C)(=O)=O)c2)cc1`, the growth was 94.9% (inactive). With `Cc1sc2nc3c4ccccc4c(NCCCN(C)C)nn3c(=O)c2c1C` the figure was 71% (inactive); with `O=C(O)C1CCN(S(=O)(=O)c2ccc(-c3ccccc3)cc2)CC1`, 125% (inactive); with `O=C(CC(C(=O)c1ccccc1)N1CCN(Cc2ccccc2)CC1)c1ccccc1` (stereo not given), 86.3% (inactive). With `Cc1ccc(C(=O)Cc2ccccc2)c(O)c1`, the growth was 99.1% (inactive). Regarding `O=C(/C=C(\Nc1ccccc1)c1ccccc1)c1cn(-c2ccc([N+](=O)[O-])cc2)nn1`, the growth is 116% (inactive). With `COc1cnc2c(c1)C(=O)c1c-2n(CCCNC(C)C)c(=O)c2cc(F)ccc12` the figure was -26.5% (active); with `Cc1cc(C(=O)Nc2ccc3cc(CN4CCOCC4)ccc3n2)c(C)n1-c1ccccc1`, 83.1% (inactive); with `CC(=O)/C(=C/c1ccc(Cl)cc1)C(=O)c1ccccc1`, 111% (inactive).

As to `Cc1[nH]cnc1/C=C1\SC(N2CCCCC2)=NC1=O`, the growth was 107% (inactive). As to `O=c1oc2c(cc1-c1ccc([N+](=O)[O-])cc1)C(O)Oc1ccccc1-2` (stereo not given), the growth was 82.1% (inactive). With `O=C(NN1C(=O)c2cc(C(=O)O)c(C(=O)O)cc2C1=O)c1ccncc1` the figure was 107% (inactive); with `CSc1nc(Nc2ccc(S(=O)(=O)Nc3ccon3)cc2)c(C#N)c(-c2ccc(Cl)cc2)n1`, 106% (inactive). Consider `CC(=O)N1N=C(c2ccc(Nc3nc(NCCO)nc(NCCO)n3)cc2)CC1c1ccc(Cl)cc1` (stereo not given), for which the growth is 103% (inactive). `C/C=C(/C(=C/C)c1ccc(O)cc1)c1ccc(O)cc1`: the growth was 50.1% (inactive). With `Cc1ccc(-c2c3c(N)c4c(nc3nc3c2c(C)nn3-c2ccccc2)CCC4)cc1`, the growth is 94.7% (inactive). To `COc1ccc2nc(NC(=O)CN3CCn4c(nnc4C(F)(F)F)C3)sc2c1` belongs 97.9% (inactive); to `[N-]=[N+]=NCc1ncc(-c2ccc(C(F)(F)F)cc2)c(NC2CCCCCC2)n1`, 90.7% [50 µM] (inactive); to `CCOc1cc(/C=C/C(=O)C(C(=O)/C=C/c2ccc(OC(=O)CNc3nc4ccccc4[nH]3)c(OCC)c2)C(=O)CNc2nc3ccccc3[nH]2)ccc1OC(=O)CNc1nc2ccccc2[nH]1`, 11.5% (inactive). Take `OCc1n(Cc2ccc3ccccc3c2)cc[n+]1Cc1ccc2ccccc2c1`: the growth was 62.3% (inactive). To `O=C(c1ccccc1)C(CN1CCCCC1)c1ccccc1` (stereo not given) belongs 32.5% (inactive); to `CCSc1nc(-c2cccs2)n2nc(-c3ccco3)cc2n1`, 97.3% (inactive); to `C=C1CCC2C3(C)COC(c4ccccc4)OC3CCC2(C)C1C/C=C1/C(=O)OCC1OC(C)=O` (stereo not given), 120% (inactive). With `Nc1ccc(N=Nc2ccccc2)cc1[N+](=O)[O-]` the figure was 110% (inactive); with `CCNCCCn1c2c(c3ccc(F)cc3c1=O)C(=O)c1cc(OC)cnc1-2`, 3.24% (active); with `Clc1ccc(C2c3ccccc3-c3nccn32)c(Cl)c1` (stereo not given), 114% (inactive). With `O=C1CSC(c2ccccc2O)N1c1nnc(Cn2ccnc2)o1` (stereo not given) the figure was 97.2% (inactive). For the compound `COc1ccc2ncccc2c1Cc1c(OC)ccc2ncccc12`, the growth was 91.4% (inactive). For the compound `O=C(NC1CCS(=O)(=O)C1)c1ccc(C(=O)c2ccccc2)cc1` (stereo not given), the growth is 102% (inactive). With `NC(=N\N=C/Cc1ccccc1)/C(N)=N\N=C\Cc1ccccc1` the figure was 98.8% (inactive).
